Screening data deposited in PubChem by National Center for Advancing Translational Sciences (NCATS).
D2 PAM-1 = human D2 receptor positive allosteric modulation. P14416. DiscoveRx D2 beta-arrestin cells, luminescence, 90 min; 100% = 57 uM dopamine signal. potentiation, % (test concentration not listed). hit rate 0.23% among 360,000. AID 624464; in the data active = potentiation above about 50%
Target sequence (P14416 whole entry, looked up): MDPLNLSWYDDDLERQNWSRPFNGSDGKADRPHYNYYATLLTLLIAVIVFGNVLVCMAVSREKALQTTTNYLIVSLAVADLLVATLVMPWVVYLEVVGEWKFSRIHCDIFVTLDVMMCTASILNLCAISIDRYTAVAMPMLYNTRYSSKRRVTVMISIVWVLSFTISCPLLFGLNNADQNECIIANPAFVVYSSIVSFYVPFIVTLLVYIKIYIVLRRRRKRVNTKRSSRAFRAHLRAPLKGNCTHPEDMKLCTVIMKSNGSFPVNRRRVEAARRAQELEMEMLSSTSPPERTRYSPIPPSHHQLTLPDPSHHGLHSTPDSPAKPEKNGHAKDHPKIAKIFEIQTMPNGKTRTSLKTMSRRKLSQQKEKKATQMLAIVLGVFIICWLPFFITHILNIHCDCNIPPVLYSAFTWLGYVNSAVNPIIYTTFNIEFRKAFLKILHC
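PathHunter beta-arrestin assay in DiscoveRx D2 cells. Compounds were added with an EC20 of dopamine (50 nM final) for 90 min at 37 deg C. Luminescence was read 1 h after detection reagent, with 57 uM dopamine as the EC100 control.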
D2 PAM-2 = D2 dopamine receptor (human) potentiation. P14416. HEK293 T-REx D2, calcium flux, EC20 dopamine potentiation. potentiation, % at 10 µM. hit rate 0.34% among 340,000. AID 485347;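 active = potentiation over 3 SD above the plate norm, cut at about 30% in these data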; also: 0% is about no effect
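Tetracycline-induced Hek293 Trex D2 cells, force-coupled to calcium, loaded with no-wash calcium dye. Compound added with 180 s kinetic read for agonism, then EC20 dopamine and a further 180 s read for potentiation.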
D2 ag-1 = activates the human D2 dopamine receptor | P14416 | AID 485358 | activation, % at 2 µM | hit rate 0.53% among 340,000 | HEK293 T-REx D2 cells, calcium flux agonist mode;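 active = activation over 3 SD above normal in the single-dose calcium agonist read, cut at about 30% in these data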; also: 0% is about no effect
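Tetracycline-induced HEK293 T-REx cells with force-coupled D2 receptor, plated overnight at 30 C, loaded with no-wash calcium dye. After a 10 s baseline, compound was pin-added and calcium flux read kinetically for 180 s; calcium rises flagged agonists.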
D2 ag-2 = agonists of human D2 dopamine receptor (beta-arrestin); DiscoveRx PathHunter D2 beta-arrestin, luminescence, 90 min; 100% = 57 uM dopamine signal; AID 624465; hit rate 0.084% among 360,000; activation, % (test concentration not listed); P14416; in the data active = activation above about 40%
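DiscoveRx PathHunter D2 beta-arrestin cells (2,100/well) attached overnight, then compound-stimulated 90 min at 37 C in HBSS/10 mM HEPES/0.1% Tween-20 buffer; beta-galactosidase complementation read by luminescence after 1 h at ambient temperature. Dopamine 57 uM final (EC100) as control.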
D2 antagonist = antagonizes the human D2 dopamine receptor. P14416. inhibition, % at 10 µM. hit rate 2% among 340,000. AID 485344. HEK293 TREx D2 cells, calcium flux, dopamine EC80; in the data active = inhibition above about 30%; inactive = below that, where a call was filed; also: 0% is about no effect
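Compounds are added to dye-loaded, induced HEK293 T-REx cells coupled to calcium release via D2; after a 3 min kinetic read an EC80 dopamine stimulus is given and fluorescence is recorded for 3 more min.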
An asterisk follows results filed as active; u = inconclusive; x = no result shown. Sampled rows, rich in hits. Any-hit rate of the full collection: about 2.4%.

SMILES | D2 PAM-1 | D2 PAM-2 | D2 ag-1 | D2 ag-2 | D2 antagonist
CCCCc1ccc(-n2nc3ccc(NC(=O)c4cc5ccccc5o4)cc3n2)cc1 | x | 3 | 1 | x | x
CCOc1cc(CNc2ccc(O)cc2)ccc1OCc1ccc(Cl)cc1Cl | 96* | 8 | -1 | 44* | -14
CN(C)CC(O)COc1cccc(OCC(O)CN(C)C)c1 (configuration not stated) | -4 | -5 | 0 | -3 | 55*
O=C(NCCOCCn1c(=O)oc2ccccc21)Nc1ccc(Cl)cc1 | x | x | -1 | x | x
O=C(c1ccccc1)N1CCN(CC(O)COc2ccc(Br)cc2)CC1 (configuration not stated) | -47 | -9 | -5 | 0 | 0
CC(=O)Nc1ccc(C)cc1NC(C)=O | 6 | -5 | -1 | -3 | 35*
Cc1cccc2sc(NC(=O)C3CCN(S(=O)(=O)c4cc([N+](=O)[O-])ccc4Cl)CC3)nc12 | 64* | 0 | x | u | x
Cc1ccc(C(C)C)c(OCCCN2CCc3ccccc3C2)c1 | -72 | -29 | 0 | -3 | 30*
CCC(C)NC(=O)c1ccccc1NC(=O)CN1C(=O)c2cccc3cccc1c23 (configuration not stated) | x | -5 | -1 | x | x
CC(C)(C)c1cc(NC(=O)COC(=O)c2ccc3c(=O)n4c(nc3c2)CCC4)n(-c2ccccc2)n1 | 3 | 46* | 0 | 0 | -10
COc1ccccc1NC(=O)C1=C(C)Nc2nc(SCc3ccccc3)nn2C1c1cccnc1 (configuration not stated) | x | 5 | 0 | x | x
Fc1ccc(Nc2nc3ccccc3c3nncn23)c(Cl)c1 | x | -3 | 0 | x | x
COc1cccc(N2CCN(c3ccc4nnc(CCC(=O)N5CCC(C)CC5)n4n3)CC2)c1 | 13 | -1 | 1 | -2 | -9
CCCNC(=O)CSc1nc2ccccc2nc1Cc1ccc(Cl)cc1 | x | -3 | 11 | x | x
O=c1nc(Nc2cccc(Cl)c2)oc2cc(Cl)oc(=O)c12 | 3 | 3 | -2 | -6 | 32*
CCOC(=O)Nc1ccc2c(c1)nc(CN1CCCCC1)n2C | x | -26 | 0 | x | 31*
COc1ccccc1C(=O)N(CCN(C)C)c1nc2cc(C)cc(C)c2s1 | -20 | -17 | 0 | -1 | 38*
O=C(c1ccc2c(c1)[nH]c(=S)n1c3ccccc3nc21)N1CCN(c2ncccn2)CC1 | -5 | 15 | -2 | -4 | -28
CSc1oc(-c2ccco2)nc1S(=O)(=O)c1ccccc1 | -4 | -6 | 0 | -4 | 4
CC1=NN(Cc2ccccc2)C(=O)/C1=C\c1ccc(N(C)C)cc1 | 0 | -6 | -1 | -2 | -5
Cc1nc2c(-c3ccccc3)cnn2c(N2CCOCC2)c1C | -2 | -9 | 0 | -3 | 31*
O=c1nc2s/c(=C\c3ccco3)c(=O)n2nc1Cc1ccc(F)cc1 | -8 | 6 | 1 | 0 | 35*
Nc1cc(S(=O)(=O)N2CCCCC2)ccc1N1CCOCC1 | 4 | -3 | 3 | 0 | 32*
CCOc1ccccc1NC(=O)c1ccc(CN2CCc3ccccc3C2)cc1 | -20 | -19 | 1 | -1 | 54*
CCN(C(=O)Cn1cnc2c1c(=O)n(C)c(=O)n2C)c1ccccc1C | x | 5 | 1 | x | x
SMILES | D2 PAM-1 | D2 PAM-2 | D2 ag-1 | D2 ag-2 | D2 antagonist
CCOC(=O)CC(NC(=O)CCc1c(C)nc2c(c1C)c(=O)n(C)c(=O)n2C)c1ccc(OCC)c(OC)c1 (configuration not stated) | x | 18 | 0 | x | x
CCCn1c(SCc2nc(-c3cc(OC)ccc3OC)no2)nnc1-c1ccc(Cl)cc1 | x | -1 | 0 | x | x
O=C(NCCN1CCN(c2ccccc2)CC1)c1cccn2c(=O)c3cc(Cl)ccc3nc12 | -14 | 6 | 0 | -2 | 11
Cc1ccc2c(=O)cc(C(=O)Nc3ccc(S(=O)(=O)N4CCCCCC4)cc3)oc2c1C | x | 11 | 0 | x | x
CCC(Oc1ccccc1)C(=O)Nc1ccccc1C(=O)N1CCCCC1 (configuration not stated) | 69* | -14 | 0 | -2 | -13
Cc1cc(C)c2sc(NNC(=O)C3COc4ccccc4O3)nc2c1 (configuration not stated) | -6 | -3 | -1 | -4 | 33*
N/C(Cc1ccc([N+](=O)[O-])cc1)=N\OC(=O)c1ccc([N+](=O)[O-])cc1 | 61* | 12 | 0 | 42* | -1
CC(C)(C)c1nn(-c2ccccc2)c2nc(Cl)c(C=O)cc12 | -1 | 4 | -1 | 3 | 32*
CCOc1ccccc1N1CCN(CC(O)COC2CCCc3ccccc32)CC1 (configuration not stated) | -7 | -34 | 6 | -1 | 78*
CCc1ccc(C2(O)CC(C(F)(F)F)=NN2C(=O)Cc2ccc([N+](=O)[O-])cc2)cc1 (configuration not stated) | -12 | -5 | 0 | -3 | 33*
N/C(COc1ccc(Cl)cc1Cl)=N\O | -17 | 32* | 1 | -4 | -7
CC(C)c1ccc(NC2CCCN(C(=O)c3cccnc3)C2)cc1 (configuration not stated) | -1 | -7 | 1 | -1 | 16
COc1cc(CCC(=O)NCc2ccc3c(c2)CCN3C(=O)c2ccc(F)cc2)cc(OC)c1OC | x | 9 | 0 | x | x
Cc1ccc(C)c(Cn2nc(-c3cc(C)ccc3C)ccc2=O)c1 | -10 | -3 | 1 | -1 | 35*
N#Cc1c(-c2cccs2)cc(-c2cccnc2)nc1N | -1 | -2 | 0 | 0 | 49*
CN(C)CCCNc1nc2cc(-c3cnn(C)c3)sc2c(=O)n1C | -4 | x | x | 2 | x
O=C(COC(=O)C1CCN(S(=O)(=O)c2cccs2)CC1)Nc1ccccc1Br | -5 | 1 | 1 | 12 | -28
CC1(C)OC2OC(C(=O)N/N=C/c3ccccc3F)C3OC(C)(C)OC3C2O1 (configuration not stated) | -7 | 9 | 1 | 7 | 14
Clc1ccc(-n2cnc3c(Cl)ncnc32)cc1Cl | -12 | x | x | -2 | x
COc1cc(C)ccc1OCCSc1nc2ccc(NC(=O)c3ccccc3F)cc2s1 | x | x | -2 | x | x
Cc1ccc(S(=O)(=O)NCC(c2cccnc2)N2CCN(Cc3ccccc3)CC2)cc1 (configuration not stated) | -7 | -7 | 13 | -1 | -8
COC(c1ccccc1)c1nnc(CCC(=O)N2CCCCCCC2)o1 (configuration not stated) | 3 | 7 | -1 | 1 | -16
Cc1ccccc1Cn1cnc2c(NS(C)(=O)=O)c(C)c(C)cc21 | -3 | -5 | 0 | 1 | 35*
